# Pf growth 48h = P. falciparum growth inhibition at 48 hours (one generation); P. falciparum luciferase growth in erythrocytes, 48 h; Potency, µM (top dose mostly 28.7 µM), for inactives: top-dose activity change, negative = inhibition, hits mostly inhibitors; 310,000 tested, 5.9% active; further: potency means the concentration at half of the fitted maximal effect
#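 Parasite viability was followed by luminescence of a genomically integrated firefly luciferase. Cultures held 0.1% parasitemia at 2% hematocrit (final), incubated under 5% CO2 at 37 C.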
# Sm TGR inh = S. mansoni TGR enzyme inhibition. Q962Y6. purified TGR, DTNB reduction, TNB absorbance 405 nm. Potency, µM (highest dose often 114 µM), without a hit: at the top dose activity change, negative = inhibition, hits mostly inhibitors. 360,000 tested, 3% active; further: potency means the concentration at half of the fitted maximal effect; nearly all actives have a fitted effect of over 60% in size
#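 TGR 20 nM + NADPH 100 uM (dispensed conc.), cpd preinc 15 min RT; start with NADPH (500 uM addition) then DTNB (15 mM addition). Kinetic TNB absorbance, 405 nm filter. Four-parameter Hill fit across titration.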
# Pf growth 96h = P. falciparum growth inhibition at 96 hour, primary screen for plastid delayed-death inhibitors. P. falciparum luciferase reporter growth, 96 h. Potency, µM (doses to about 28.7 µM), inactives show top-dose activity change, negative = inhibition, actives largely listed as inhibitors. 320,000 tested, 6.9% active. AID 504834; further: potency means the concentration at half of the fitted maximal effect
#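 P. falciparum expressing integrated firefly luciferase grown in erythrocytes (2% hematocrit, 0.05% parasitemia final) with compounds for 96 hours at 37 C, 5% CO2. Growth inhibition read as loss of luminescence after adding luciferase detection reagent.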
# HCMV inh = human cytomegalovirus inhibition. 410,000 tested, 4.5% active. activity change, negative = inhibition, % at 57.5 µM. AID 1259415. HFF cells, HCMV-luciferase reporter, 72 h; active compounds read low; in the data active means activity change below about -60%; inconclusive means no clear call, values can overlap the other calls; inactive means above about -39%
#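 Steps: HFFs plated, 16 h 37C; compounds added; HCMV-luciferase added to MOI 1 PFU/cell; 72 h 37C; OneGlo reagent, 5 min room temperature; luminescence read, normalized to controls.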
# FBPA Giardia inh = Giardia lamblia aldolase inhibition | purified Giardia FBPA | 290,000 tested, 0.71% active | Potency, µM (top dose mostly 59.6 µM), for inactives: at the top dose activity, negative = inhibition, most hits filed as inhibitors; further: potency means the concentration at half of the fitted maximal effect; nearly all actives have a fitted effect of over 55% in size
# Target sequence (A8B2U2 whole entry, looked up): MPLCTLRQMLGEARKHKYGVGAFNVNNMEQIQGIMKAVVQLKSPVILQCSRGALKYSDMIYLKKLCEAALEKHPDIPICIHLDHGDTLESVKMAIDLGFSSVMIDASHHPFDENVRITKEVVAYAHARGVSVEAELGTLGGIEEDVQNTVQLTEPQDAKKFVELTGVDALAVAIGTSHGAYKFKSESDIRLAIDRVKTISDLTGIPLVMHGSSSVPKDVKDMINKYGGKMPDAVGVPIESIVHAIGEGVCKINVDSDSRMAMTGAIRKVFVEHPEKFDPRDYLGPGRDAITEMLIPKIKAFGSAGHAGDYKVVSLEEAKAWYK
#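 40 nM FBPA preincubated 10 min at RT with compound (up to 57.5 uM final), then substrate plus GAPDH/TPI/NAD/arsenate coupling and diaphorase/resazurin added. Fluorescence read after 20 min at RT, 525/598 nm.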
# Starred values were filed as active, the others as inactive; ? = inconclusive; nt = not tested or not shown; [ ] = remark or other dose. Shown are actives, neighbours in structure and some others; about 14% of the full set was active somewhere. Unless noted, the call rests on the fitted dose curve; in most records, active means well fitted curve in the direction sought with a large enough effect; inconclusive means small, poorly fitted or top-dose-only effect, or another doubt; inactive means no such curve, though single readings can be large; an effect the other way counts as inactive or inconclusive. On the % scale 0 is the no-effect control and ±100 the full control effect.
SMILES,Pf growth 48h,Sm TGR inh,Pf growth 96h,HCMV inh,FBPA Giardia inh
Cc1cccc(COCCN2CCN(S(=O)(=O)c3ccccc3)CCC2=O)c1,-8%,1%,15µM*,4,0%
COc1ccc2c(c1)sc(=N)n2C,?,0%,3.7µM*,?,1%
COCCNC(=O)Cn1nc(-c2ccc(C)cc2)c2ccccc2c1=O,29%,0%,7%,-6,7%
COc1ccc(OC)c(C2=Nn3c(nnc3-c3cccc(OC(C)C)c3)SC2)c1,8.3µM*,-26%,?,-9,2%
O=C1CCCc2oc3c(c21)CCCC3,10%,?,2%,16,-11%
Cc1ccccc1CN1CCN(C(C)C(=O)NNC(=O)c2ccc(F)cc2)CC1 (stereo not given),-14%,-11%,?,16,nt
CCOc1ccc(S(=O)(=O)Nc2cccc(C(=O)N3CCN(c4ccccn4)CC3)c2)cc1,nt,nt,nt,-62*,nt
COc1cccc(CN2CCNC(=O)C2CC(=O)NCC(C)(C)N2CCOCC2)c1OC (stereo not given),3%,-5%,10µM*,23,nt
c1ccc(Cc2nnc(Sc3ccccc3)c3ccccc23)cc1,-12%,-7%,?,-88*,1%
O=C(NCC1CCCO1)C(=O)N/N=C/c1ccc(O)c(Cl)c1 (stereo not given),-2%,-23%,4.1µM*,?,-7%
O=C(c1cccc(Cl)c1)N1CCN(C2CCCCC2)CC1,1%,9%,34%,12,8%
O=C(N/N=C1/C[C@@H](O)[C@@H](O)[C@@H]2[C@@H]3C(=O)N(Cc4ccc5c(c4)OCO5)C(=O)[C@H]3CC[C@H]12)OCc1ccccc1,nt,nt,nt,nt,5%[12.9 µM]
CCN(C)c1ccc(/C=N\n2nnnc2N)cc1,197%,-4%,2.6µM*,61,-5%
O=C(CCCCCn1c(=S)[nH]c2ccccc2c1=O)N1CCC2(CC1)OCCO2,8.3µM*,0%,15%,-23,0%
O=C(c1ccc(-c2ccccc2)cc1)c1ccccc1C(=O)N1CCOCC1,20%,-31%,nt,4,7%
CCCc1nc(NCc2ccccc2)c(C#N)c2c1CCCC2,6.6µM*,-11%,?,-30,-3%
O=C1N(Cc2cccnc2)C[C@@H]2C[C@@H](c3ccc(C(F)(F)F)cc3)N3CCC[C@@]123,?,-25%,?,-7,1%
Cc1[nH]n(-c2ccccc2)c(=O)c1/C=N/NC(=O)c1cccc(F)c1,10µM*,2%,-5%,-98*,?
Nc1c(-c2ccccc2)c(CSc2nc3ccccc3[nH]2)nn1-c1ccc(Cl)cc1,-33%,-12%,?,-39,3%
CCC(C)C(N)C(=O)O (stereo not given),-4%,nt,-7%,nt,nt
Cc1cccc(-n2c(C)cc(C(=O)C(=O)Nc3ccccc3F)c2C)c1C,nt,5%,nt,-67*,nt
OC1=C(O)c2nc3cc(F)ccc3nc21,28%,13µM*,29%,37,?
O=C(Nc1ccc(F)cc1)c1cc(S(=O)(=O)N2CCOCC2)cs1,28%,-10%,12µM*,7,-2%
O=C(NCc1ccco1)c1nc2nc(-c3cccs3)cc(C(F)(F)F)n2n1,-15%,32µM*,-2%,178,-5%
O=C(/C=C/c1ccccc1[N+](=O)[O-])NCCc1ccc(F)cc1,-6%[5.75 µM],3%,37%,?,-7%
SMILES,Pf growth 48h,Sm TGR inh,Pf growth 96h,HCMV inh,FBPA Giardia inh
Cc1ccc(S(=O)(=O)N2CCCC2CNC(=O)C(=O)NC2CC2)cc1 (stereo not given),-2%,-17%,?,-19,nt
CCOC(=O)[C@@H]1[C@H]2COc3ccccc3[C@H]2N2C(=O)N(c3ccc(Cl)cc3)C(=O)[C@@]12C,-40%,1%,?,nt,-16%
Cc1c(C)n(Cc2ccc(F)cc2)c2ccc(C(=O)NCCCN3CCOCC3)cc12,9.3µM*,-19%,33%,?,3%
CC12CN(NC(=O)c3ccccc3F)C3(C#N)CC1CCC23C (stereo not given),-1%[5.75 µM],8%,?,-75*,14%
C[C@@H](CN1C2=NC[C@H](Cc3ccccc3)N2C[C@H]1Cc1ccc(O)cc1)NC(=O)CCC1CCCCC1,?,?,15µM*,-3,1%
CCN(CC)CC(=O)Nc1c(C)cccc1C,?,nt,-19%,-31,12%
CSc1ncc(Cl)c(C(=O)N(Cc2ccccc2Cl)C2CCS(=O)(=O)C2)n1 (stereo not given),nt,6%,nt,25,nt
COc1cccc2[nH]c3ccccc3c(=O)c12,?,-25%,?,nt,-10%
Cc1cccc(-n2nc3c(c2NC(=O)c2ccc(S(=O)(=O)N4CCOCC4)cc2)CSC3)c1C,12µM*,-11%,2%,112,1%
O=C(NC1CCCCC1)c1ccc2c(c1)N(Cc1cccc(Cl)c1)C(=O)c1ccccc1S2=O (stereo not given),nt,19%,nt,?,nt
CN(C(=O)CSc1nc2ccc(NC(=O)COc3ccc(Cl)cc3)cc2s1)c1ccccc1,nt,-1%,nt,?,nt
O=C(N/N=C/c1ccc(N2CCOCC2)s1)c1ccc(NS(=O)(=O)c2cccs2)cc1,?,?,-16%,-28,6%
Cc1ccc2cc(CN(C(=O)c3ccco3)c3cccc(C)c3C)c(=O)[nH]c2c1,?,13µM*,4%,?,3%
Cc1nn(-c2ccccc2)c(C)c1-c1nnc(C(F)(F)F)o1,16%,9%,25%,nt,-1%
CC[N+](CC)(CC)CC(=O)Nc1ccc(SC(F)F)cc1,-8%,50%,15%,11,2%
O=C(O)CC(C(=O)O)N1C(=O)/C(=C/C=C/c2ccco2)SC1=S (stereo not given),38%,5µM*,41%,?,?
CCOc1cc(CNC(=O)c2ccc(Cn3c(=O)c4cccn4c4cccnc43)cc2)ccc1OC,nt,3%,nt,-27,nt
CCC(C)(C)C1CCc2[nH]nc(C(=O)NCc3ccccn3)c2C1 (stereo not given),15µM*,-6%,9.3µM*,?,nt
COc1ccccc1C(=O)COC(=O)c1cc([N+](=O)[O-])ccc1N1CCOCC1,4.7µM*,1%,?,-12,nt
O=C(Cc1ccc([N+](=O)[O-])cc1)Nc1ccc(Br)cn1,-14%,-16%,?,-61*,1%
CCCc1nnc(NC(=O)CCC(=O)N2CCN(Cc3ccc(OC)c(F)c3)CC2)s1,-30%,-2%,-9%,-76*,7%
NC(=S)N/N=C/c1ccc(OC(=O)c2cccnc2)cc1,13%,4%,?,0,?
Cc1ccn2cc(-c3cccc(S(=O)(=O)N4CCCC4)c3)nc2c1,9%,-9%,15%,-64*,-17%
O=C(CSc1nc2ccc(S(=O)(=O)N3CCOCC3)cc2[nH]1)N1CCOCC1,nt,4%,1.9µM*,-9,-3%

# Screening data deposited in PubChem BioAssay by National Center for Advancing Translational Sciences (NCATS).
